What was measured:
Conditions in all cases: treatment time: 24 h
A549-ACTB-RAB5A [1] = test: lowest phenotypically active concentration; higher = less potent
Procedure, shortened: (§1)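 After 24 h at 0.3, 1, 3 or 9 µM, with four wells per treatment, fifteen gene-edited A549, HepG2 and WPMY1 reporter lines carrying BFP, GFP and RFP/FusionRed were imaged live. Each well's live-cell features were expressed relative to solvent control wells. Deviation required ≥3 of 4 wells past the 95th percentile of control Euclidean distances, and reproducibility a median replicate Pearson correlation over the 95th percentile of non-replicates. Phenotypic activity rested on both.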

A549-GM130-SQSTM1 [2] = test: as above
Procedure, shortened: as §1

A549-TUBA1B-RELA [3] = test: as above
Procedure, shortened: as §1

HepG2-ACTB-RAB5A [4] = test: as above
Procedure, shortened: as §1

A549-ACTB-RAB5A [5] = test: phenotypically active (imaging signature differs from DMSO and reproducible) at any of 0.3-9 uM (binary (1 = active, 0 = inactive)); higher = active
Procedure, shortened: as §1

A549-CANX-COX4 = test: as above
Procedure, shortened: as §1

A549-GM130-SQSTM1 [6] = test: as above
Procedure, shortened: as §1

A549-TP53BP1-CLTA = test: as above
Procedure, shortened: as §1

A549-TUBA1B-RELA [7] = test: as above
Procedure, shortened: as §1

HepG2-ACTB-RAB5A [8] = test: as above
Procedure, shortened: as §1

HepG2-CANX-COX4 = test: as above
Procedure, shortened: as §1

HepG2-GM130-SQSTM1 = test: as above
Procedure, shortened: as §1

HepG2-TP53BP1-CLTA [9] = test: as above
Procedure, shortened: as §1

HepG2-TUBA1B-RELA = test: as above
Procedure, shortened: as §1

WPMY1-ACTB-RAB5A = test: as above
Procedure, shortened: as §1

WPMY1-CANX-COX4 = test: as above
Procedure, shortened: as §1

WPMY1-GM130-SQSTM1 = test: as above
Procedure, shortened: as §1

WPMY1-TP53BP1-CLTA = test: as above
Procedure, shortened: as §1

WPMY1-TUBA1B-RELA = test: as above
Procedure, shortened: as §1

HepG2-TP53BP1-CLTA [10] = test: lowest phenotypically active concentration; higher = less potent
Procedure, shortened: as §1

CC1=C(/C=C/C(C)=C\C=C\C(C)=C\C(=O)O)C(C)(C)CCC1 [tretinoin]
1 µM: lowest phenotypically active concentration (HepG2-ACTB-RAB5A [4])
3 µM: lowest phenotypically active concentration (A549-ACTB-RAB5A [1]) | lowest phenotypically active concentration (A549-GM130-SQSTM1 [2]) | lowest phenotypically active concentration (A549-TUBA1B-RELA [3])
active: phenotypically active (A549-ACTB-RAB5A [5]) 1 | phenotypically active (A549-GM130-SQSTM1 [6]) 1 | phenotypically active (A549-TUBA1B-RELA [7]) 1 | phenotypically active (HepG2-ACTB-RAB5A [8]) 1 | phenotypically active (HepG2-CANX-COX4) 1 | phenotypically active (HepG2-GM130-SQSTM1) 1 | phenotypically active (WPMY1-ACTB-RAB5A) 1 | phenotypically active (WPMY1-CANX-COX4) 1 | phenotypically active (WPMY1-GM130-SQSTM1) 1 | phenotypically active (WPMY1-TP53BP1-CLTA) 1 | phenotypically active (WPMY1-TUBA1B-RELA) 1
inactive: phenotypically active (A549-CANX-COX4) 0 | phenotypically active (A549-TP53BP1-CLTA) 0 | phenotypically active (HepG2-TP53BP1-CLTA [9]) 0 | phenotypically active (HepG2-TUBA1B-RELA) 0

Clc1ccc2c(c1)C(N1CCNCC1)=Nc1ccccc1O2 [amoxapine]
9 µM: lowest phenotypically active concentration (HepG2-ACTB-RAB5A [4])
3 µM: lowest phenotypically active concentration (A549-ACTB-RAB5A [1]) | lowest phenotypically active concentration (A549-GM130-SQSTM1 [2]) | lowest phenotypically active concentration (A549-TUBA1B-RELA [3])
active: phenotypically active (A549-ACTB-RAB5A [5]) 1 | phenotypically active (A549-GM130-SQSTM1 [6]) 1 | phenotypically active (A549-TUBA1B-RELA [7]) 1 | phenotypically active (HepG2-ACTB-RAB5A [8]) 1 | phenotypically active (HepG2-GM130-SQSTM1) 1 | phenotypically active (HepG2-TUBA1B-RELA) 1 | phenotypically active (WPMY1-ACTB-RAB5A) 1 | phenotypically active (WPMY1-TUBA1B-RELA) 1
inactive: phenotypically active (A549-CANX-COX4) 0 | phenotypically active (A549-TP53BP1-CLTA) 0 | phenotypically active (HepG2-CANX-COX4) 0 | phenotypically active (HepG2-TP53BP1-CLTA [9]) 0 | phenotypically active (WPMY1-CANX-COX4) 0 | phenotypically active (WPMY1-GM130-SQSTM1) 0 | phenotypically active (WPMY1-TP53BP1-CLTA) 0

CCCc1cc(C)n(C)c(=O)c1CN(C)C(=O)c1cc(-c2ccc(N3CCN(C(C)C)CC3)nc2)cc2c1cnn2C(C)C
active: phenotypically active (A549-ACTB-RAB5A [5]) 1 | phenotypically active (A549-GM130-SQSTM1 [6]) 1 | phenotypically active (A549-TUBA1B-RELA [7]) 1 | phenotypically active (HepG2-ACTB-RAB5A [8]) 1 | phenotypically active (HepG2-GM130-SQSTM1) 1 | phenotypically active (HepG2-TP53BP1-CLTA [9]) 1 | phenotypically active (WPMY1-ACTB-RAB5A) 1 | phenotypically active (WPMY1-CANX-COX4) 1 | phenotypically active (WPMY1-GM130-SQSTM1) 1 | phenotypically active (WPMY1-TP53BP1-CLTA) 1 | phenotypically active (WPMY1-TUBA1B-RELA) 1
9 µM: lowest phenotypically active concentration (HepG2-ACTB-RAB5A [4])
3 µM: lowest phenotypically active concentration (A549-ACTB-RAB5A [1]) | lowest phenotypically active concentration (A549-GM130-SQSTM1 [2]) | lowest phenotypically active concentration (A549-TUBA1B-RELA [3]) | lowest phenotypically active concentration (HepG2-TP53BP1-CLTA [10])
inactive: phenotypically active (A549-CANX-COX4) 0 | phenotypically active (A549-TP53BP1-CLTA) 0 | phenotypically active (HepG2-CANX-COX4) 0 | phenotypically active (HepG2-TUBA1B-RELA) 0

COCCCC/C(=N/OCCN)c1ccc(C(F)(F)F)cc1 [fluvoxamine]
active: phenotypically active (A549-ACTB-RAB5A [5]) 1 | phenotypically active (A549-GM130-SQSTM1 [6]) 1 | phenotypically active (A549-TUBA1B-RELA [7]) 1 | phenotypically active (HepG2-TP53BP1-CLTA [9]) 1 | phenotypically active (HepG2-TUBA1B-RELA) 1 | phenotypically active (WPMY1-ACTB-RAB5A) 1
9 µM: lowest phenotypically active concentration (A549-ACTB-RAB5A [1]) | lowest phenotypically active concentration (A549-GM130-SQSTM1 [2]) | lowest phenotypically active concentration (A549-TUBA1B-RELA [3]) | lowest phenotypically active concentration (HepG2-TP53BP1-CLTA [10])
inactive: phenotypically active (A549-CANX-COX4) 0 | phenotypically active (A549-TP53BP1-CLTA) 0 | phenotypically active (HepG2-ACTB-RAB5A [8]) 0 | phenotypically active (HepG2-CANX-COX4) 0 | phenotypically active (HepG2-GM130-SQSTM1) 0 | phenotypically active (WPMY1-CANX-COX4) 0 | phenotypically active (WPMY1-GM130-SQSTM1) 0 | phenotypically active (WPMY1-TP53BP1-CLTA) 0 | phenotypically active (WPMY1-TUBA1B-RELA) 0

CCOC(=O)c1c(CSc2ccccc2)n(C)c2cc(Br)c(O)c(CN(C)C)c12 [arbidol]
active: phenotypically active (A549-ACTB-RAB5A [5]) 1 | phenotypically active (A549-GM130-SQSTM1 [6]) 1 | phenotypically active (A549-TUBA1B-RELA [7]) 1 | phenotypically active (HepG2-ACTB-RAB5A [8]) 1 | phenotypically active (HepG2-CANX-COX4) 1 | phenotypically active (HepG2-GM130-SQSTM1) 1 | phenotypically active (HepG2-TP53BP1-CLTA [9]) 1 | phenotypically active (HepG2-TUBA1B-RELA) 1 | phenotypically active (WPMY1-GM130-SQSTM1) 1
9 µM: lowest phenotypically active concentration (A549-ACTB-RAB5A [1]) | lowest phenotypically active concentration (A549-GM130-SQSTM1 [2]) | lowest phenotypically active concentration (A549-TUBA1B-RELA [3]) | lowest phenotypically active concentration (HepG2-ACTB-RAB5A [4]) | lowest phenotypically active concentration (HepG2-TP53BP1-CLTA [10])
inactive: phenotypically active (A549-CANX-COX4) 0 | phenotypically active (A549-TP53BP1-CLTA) 0 | phenotypically active (WPMY1-ACTB-RAB5A) 0 | phenotypically active (WPMY1-CANX-COX4) 0 | phenotypically active (WPMY1-TP53BP1-CLTA) 0 | phenotypically active (WPMY1-TUBA1B-RELA) 0
